Test [1] can be described thus: NCI Yeast Anticancer Drug Screen. Data for the mec2-1 strain (AID 157). To be noted: S. cerevisiae mec2-1 strain, stronger effect = higher value. The method in brief: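 Growth inhibition is read against vehicle-treated controls after compound exposure of the mec2-1 yeast strain, which is defective in DNA damage repair or cell cycle control.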
A short description of test [2]: NCI Yeast Anticancer Drug Screen. Data for the sgs1 mgt1 strain (AID 161).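 Note: 0% = growth of cultures given vehicle only.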 The following applies: S. cerevisiae sgs1 mgt1 strain, stronger effect = higher value. The method in brief: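 Growth of a repair-deficient yeast mutant was monitored after compound treatment and expressed as inhibition relative to vehicle-treated cultures.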
A short description of test [3]: NCI Yeast Anticancer Drug Screen. Data for the cln2 rad14 strain (AID 165).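 Note: 0% = growth equal to vehicle treated cultures.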 To be noted: S. cerevisiae cln2 rad14 strain, stronger effect = higher value. The method in brief: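 Growth inhibition, relative to vehicle-treated controls, is the read-out. The test organism is a yeast strain with defined genetic alterations, cln2 rad14.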
The nature of test [4]: NCI Yeast Anticancer Drug Screen. Data for the bub3 strain (AID 167). To be noted: S. cerevisiae bub3 mutant strain, stronger effect = higher value. Summed up: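 Steps: expose the mutant yeast strain to compound; grow alongside vehicle-treated cultures; measure growth; express inhibition against the vehicle cultures.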
The nature of test [5]: NCI Yeast Anticancer Drug Screen. Data for the mlh1 rad18 strain (AID 175). To be noted: S. cerevisiae mlh1 rad18 strain growth inhibition, stronger effect = higher value. The method in brief:
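Cells of a genetically altered yeast strain, deficient in DNA damage repair, were treated with compound. Their growth was then compared with that of vehicle-treated cultures to give inhibition.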

Test [6] is described as follows: NCI Yeast Anticancer Drug Screen. Data for the rad50 strain (AID 155).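 Note: 0% = growth of vehicle-only cultures of the same strain.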 The following applies: S. cerevisiae rad50 strain growth inhibition, stronger effect = higher value. The method in brief:
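Inhibition values express reduced yeast growth in compound-treated cultures relative to vehicle-treated controls.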

The mark [7] stands for this setting: at 5.0 µM (retest, dose inferred, filed as 0.5).
[8] abbreviates: at 50.0 µM (retest, dose inferred, filed as 5.0).

Each structure is given as a SMILES string. Where “and” joins values, the source holds several entries; their conditions need not be identical. Equal values may be shown once. About 79,000 compounds went through this panel and 15% of them were active in at least one assay; those are over-represented in the sample as a whole. A number with no mark means an inactive call. Calls of active or inactive are those of the source. Cut-off read from the data, not from the text of the source: active = growth inhibition above about 70%; inactive = the rest.

The source of these data is PubChem BioAssay (NCI).

Take `CC(C)(C)C(=O)CC(Cc1nccc2ccccc12)c1ccco1` (stereo not drawn): the growth inhibition was -5% in test [1] (setting [7]); 96% (active) in test [1] (setting [8]); 99.2% (active) in test [1] (at 50.0 µM); -3% in test [2] (setting [7]); 97% (active) in test [2] (setting [8]); 98.7% (active) in test [2] (at 50.0 µM). The growth inhibition in test [3] (setting [7]) was 2%; in test [3] (setting [8]), 94% (active); in test [3] (at 50.0 µM), 98% (active); in test [4] (setting [7]), -1%; in test [4] (setting [8]), 94% (active); in test [4] (at 50.0 µM) it was 99.2% (active). Besides, the growth inhibition was -8% in test [5] (setting [7]), 97% (active) in test [5] (setting [8]) and 98.9% (active) in test [5] (at 50.0 µM).

Consider `O=CC(O)C(O)C(O)C(O)C(O)CO` (stereo not drawn), for which the growth inhibition is -13.5% and 36% and -23.8% in test [6] (at 50.0 µM); -1.55% and -10.8% and -7.35% in test [1] (at 50.0 µM); -8.85% and -1.5% and -6.45% in test [2] (at 50.0 µM); -56.4% and -44.2% and -19.8% in test [3] (at 50.0 µM); 7.5% and 25.1% and -0.4% in test [4] (at 50.0 µM); -12.4% and 19.2% and 4.25% in test [5] (at 50.0 µM).

In the case of `Cc1cc(Cl)ccc1N1C(=O)C(=O)C(c2nc3ccccc3o2)C(=O)C1=O`, the growth inhibition in test [6] (setting [7]) is 31%; in test [6] (setting [8]), 98% (active); in test [6] (at 50.0 µM), 86.3% (active); in test [1] (setting [7]) it was 21%; in test [1] (setting [8]) it was 99% (active); in test [1] (at 50.0 µM), 64.7%. The growth inhibition in test [2] (setting [7]) is 38%; in test [2] (setting [8]), 98% (active); in test [2] (at 50.0 µM), 88.8% (active); in test [4] (setting [7]) it was 22%; in test [4] (setting [8]) it was 96% (active); in test [4] (at 50.0 µM), 49.1%. In addition, the growth inhibition is 25% in test [5] (setting [7]), 96% (active) in test [5] (setting [8]) and 87.8% (active) in test [5] (at 50.0 µM).

Regarding `O=C1c2ccccc2C(=O)C2(C(c3ccccc3)c3ccccc3)N=NCC12` (stereo not drawn), the growth inhibition was -1% in test [1] (setting [7]); -7% in test [1] (setting [8]); 11.9% in test [1] (at 50.0 µM); 0% in test [2] (setting [7]); 18% in test [2] (setting [8]); 7.95% in test [2] (at 50.0 µM). In addition, the growth inhibition was 5% in test [3] (setting [7]); 5% in test [3] (setting [8]); -7.15% in test [3] (at 50.0 µM); 27% in test [4] (setting [7]); 42% in test [4] (setting [8]); 30.1% in test [4] (at 50.0 µM). Besides, the growth inhibition in test [5] (setting [7]) is 13%; in test [5] (setting [8]), 21%; in test [5] (at 50.0 µM) it was 12.2%.

In the case of `CC1=C(C(=O)Nc2ccc([N+](=O)[O-])cc2)C(c2ccccc2F)C(C(=O)Nc2ccc([N+](=O)[O-])cc2)=C(C)N1`, the growth inhibition in test [1] (setting [7]) was 5%; in test [1] (setting [8]), 5%; in test [1] (at 50.0 µM) it was 74.3% (active); in test [2] (setting [7]) it was 2%; in test [2] (setting [8]) it was 2%; in test [2] (at 50.0 µM) it was 52%. For the same compound, the growth inhibition was 6% in test [3] (setting [7]); 6% in test [3] (setting [8]); 64% in test [3] (at 50.0 µM); -1% in test [4] (setting [7]); -1% in test [4] (setting [8]); 60% in test [4] (at 50.0 µM). The growth inhibition is -2% in test [5] (setting [7]), -2% in test [5] (setting [8]) and 28.1% in test [5] (at 50.0 µM).

Regarding `CCOC(=O)c1cccc(C)c1C(=O)c1ccc(C)cc1C`, the growth inhibition in test [6] (setting [7]) is 3%; in test [6] (setting [8]) it was 66%; in test [6] (at 50.0 µM), 38.9%; in test [2] (setting [7]), 0%; in test [2] (setting [8]) it was -36%; in test [2] (at 50.0 µM) it was 47.3%. In addition, the growth inhibition is 6% in test [3] (setting [7]); -1% in test [3] (setting [8]); -9.5% in test [3] (at 50.0 µM); -4% in test [4] (setting [7]); 24% in test [4] (setting [8]); 82.8% (active) in test [4] (at 50.0 µM). Also, the results for the growth inhibition in test [5] (setting [7]), in test [5] (setting [8]) and in test [5] (at 50.0 µM) were -2%, 41% and 59.6%, respectively.

For the compound `O=C(c1ccccc1)C1C(=O)c2ccccc2C1=O`, the growth inhibition in test [6] (at 50.0 µM) is -10.2% and -25.2% and 23.2%; in test [1] (at 50.0 µM), 1.1% and -21.3% and 20%; in test [2] (at 50.0 µM), -5.1% and 12.2% and 24.1%; in test [3] (at 50.0 µM), -20.8% and 17.2% and 17.1%; in test [4] (at 50.0 µM), -10.4% and -2.95% and 19.4%; in test [5] (at 50.0 µM), -7.6% and -26.1% and 18.5%.

Regarding `CC(CN(C)C)C(=O)c1ccccc1` (stereo not drawn), the growth inhibition in test [6] (at 50.0 µM) is -3.95% and -8.85% and 34%; in test [1] (at 50.0 µM), -43.7% and -18.4% and 16.6%; in test [2] (at 50.0 µM), -4.85% and -15.9% and 18.1%; in test [3] (at 50.0 µM), 20.3% and -14.4% and 14.4%; in test [4] (at 50.0 µM) it was -23.1% and -11.6% and 18.4%; in test [5] (at 50.0 µM), 0.3% and -18.9% and 23.1%.

On to `CC1CCCC(C(c2c[nH]c3ccccc23)c2c[nH]c3ccccc23)C1=O` (stereo not drawn), for which the growth inhibition in test [6] (setting [7]) was 1%; in test [6] (setting [8]), 98% (active); in test [6] (at 50.0 µM) it was 96.8% (active); in test [2] (setting [7]), 3%; in test [2] (setting [8]), 97% (active); in test [2] (at 50.0 µM) it was 79.7% (active). For the same compound, the growth inhibition was 0% in test [3] (setting [7]); 98% (active) in test [3] (setting [8]); 76.3% (active) in test [3] (at 50.0 µM); -11% in test [4] (setting [7]); 96% (active) in test [4] (setting [8]); 46% in test [4] (at 50.0 µM). In addition, the growth inhibition in test [5] (setting [7]) is -5%; in test [5] (setting [8]), 98% (active); in test [5] (at 50.0 µM), 97.2% (active).

Consider `CC(=O)OC1CCC2(C)C(CCC3C2CCC2(C)C4CCC32OC(=O)C4CC(=O)O)C1` (stereo not drawn), for which the growth inhibition in test [1] (setting [7]) was -32%; in test [1] (setting [8]) it was 48%; in test [1] (at 50.0 µM), 89.5% (active); in test [2] (setting [7]), -12%; in test [2] (setting [8]), 13%; in test [2] (at 50.0 µM), 89.5% (active). For the same compound, the growth inhibition in test [3] (setting [7]) was 7%; in test [3] (setting [8]), 49%; in test [3] (at 50.0 µM), 90.5% (active); in test [4] (setting [7]) it was -2%; in test [4] (setting [8]), 49%; in test [4] (at 50.0 µM), 73% (active). For the same compound, the growth inhibition in test [5] (setting [7]) is 10%; in test [5] (setting [8]), 65%; in test [5] (at 50.0 µM) it was 93.5% (active).
